Measurements taken from PubChem BioAssay (NCI).
Compounds without any hit were thinned out: in the full panel of roughly 83,000, 20% have a hit.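 How to read the values: 0–100, growth inhibition (40 = 60% inhibited); 0, no net growth; -100 to 0, cell death (-40 = 40% of starting cells died; -100 = all dead).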 Values without a mark were called inactive. Calls of active or inactive are those of the source. Rule for the calls: active = growth percent below 10; inactive = the rest.

Legend:
Experiment in all cases: NCI-60 one-dose screen, 48 h (100 = growth as untreated, 0 = no growth, -100 = all killed)
Conditions in all cases: 10 µM
EKVX NSCLC = tested on: EKVX NSCLC
SN12C renal = tested on: SN12C renal
UO-31 renal = tested on: UO-31 renal
TK-10 renal = tested on: TK-10 renal
ACHN renal = tested on: ACHN renal
CAKI-1 renal = tested on: CAKI-1 renal
A498 renal = tested on: A498 renal
CCRF-CEM leukemia = tested on: CCRF-CEM leukemia
MOLT-4 leukemia = tested on: MOLT-4 leukemia
SR leukemia = tested on: SR leukemia
RPMI-8226 leukemia = tested on: RPMI-8226 leukemia
OVCAR-8 ovarian = tested on: OVCAR-8 ovarian
OVCAR-5 ovarian = tested on: OVCAR-5 ovarian
OVCAR-4 ovarian = tested on: OVCAR-4 ovarian
SK-OV-3 ovarian = tested on: SK-OV-3 ovarian
OVCAR-3 ovarian = tested on: OVCAR-3 ovarian
HS 578T breast = tested on: HS 578T breast
NCI/ADR-RES ovarian = tested on: NCI/ADR-RES ovarian
T-47D breast = tested on: T-47D breast
IGROV1 ovarian = tested on: IGROV1 ovarian

| Compound | growth (EKVX NSCLC) | growth (SN12C renal) | growth (UO-31 renal) | growth (TK-10 renal) | growth (ACHN renal) | growth (CAKI-1 renal) | growth (A498 renal) | growth (CCRF-CEM leukemia) | growth (MOLT-4 leukemia) | growth (SR leukemia) | growth (RPMI-8226 leukemia) | growth (OVCAR-8 ovarian) | growth (OVCAR-5 ovarian) | growth (OVCAR-4 ovarian) [%] | growth (SK-OV-3 ovarian) | growth (OVCAR-3 ovarian) | growth (HS 578T breast) | growth (NCI/ADR-RES ovarian) [%] | growth (T-47D breast) | growth (IGROV1 ovarian) |
| --- | --- | --- | --- | --- | --- | --- | --- | --- | --- | --- | --- | --- | --- | --- | --- | --- | --- | --- | --- | --- |
| Cc1ccc(-c2nc(/C=C3/C(=O)N(C)c4ccc(F)cc43)c3ccccn23)cc1 | 98.1% | 96.1% | 85.8% | 128% | 88.5% | 105% | 95.9% | 111% | 100% | 97.5% | 115% | 99.3% | 106% | 114 | 105% | 112% | 107% | 105 | 109% |  |
| COc1cc(-c2nnc(-c3c(-c4ccc(F)cc4)nc4ccccn34)o2)cc(OC)c1OC | 97% | 68.2% | 62.9% | 89.7% | 51.8% | 91.3% | 62.7% | 89.1% | 89.6% | 25.3% | 71.9% | 46.6% | 95.6% | 69.5 | 76% | 75.1% | 68.1% | 61.6 | 53.1% | 119% |
| COc1ccc2c(c1)/C(=C\c1c[nH]c3ccc(OC)cc13)C(=O)N2 | 47.8% | 52.8% | 46.8% | 81.7% | 39.6% | 21.3% | 34.6% | 28.6% | 11.7% | 14.7% | 36.7% | 59.7% | 64.8% | 57.6 | 52.8% | 52.6% | 46.9% | 28.1 | 49.7% | 41.7% |
| Clc1cccc(-c2nc(-c3cccs3)no2)c1 | 85.4% | 97.1% | 74.1% | 110% | 96.3% | 103% | 93.1% | 78.3% | 86.3% | 85.7% | 93.7% | 107% | 108% | 65.8 | 106% | 104% | 136% |  | 66.7% |  |
| COC(=O)c1c(-c2ccccc2)csc1NC(=O)c1c(-c2ccccc2)noc1C | 58.7% | 44.8% | 26% | 55.9% | 31.5% | 6.32% (active) | 67.8% | 35% | 15.9% | -17.2% (active) | 27.9% | 25.6% | 63% | 79.9 | 58.6% | 36.7% | 65.9% | 36.8 | 71.8% | 20.6% |
| Cc1ccc2oc3nc(C)c(C(=O)NCc4ccccc4)cc3c(=O)c2c1 | 77.1% | 96.5% | 63% | 87.2% | 63.8% | 60.3% | 104% | 76.4% | 64.3% | 79.9% | 86.1% | 92.5% | 86.8% | 85.3 |  | 99.7% | 106% | 63.4 | 63.5% | 103% |
| CCN(CC)CCCOCCCNc1cc(OC)cc2cccnc12 | 96.4% | 87.7% | 95.7% | 137% | 97.5% | 103% | 72% | 90.9% | 105% | 100% | 80.3% | 92.1% | 102% | 26.6 | 97.3% | 65.9% | 100% |  | 33.9% | 75.2% |
| Cc1cccc(Cl)c1NC(=O)c1ccc2nc(NC(=O)NC3CCN(C)CC3)sc2c1 | 90.9% | 73.8% | 84.1% | 83.8% | 102% | 100% | 104% | 83% | 77.9% | 86.7% | 87.7% | 94.6% | 71.1% | 99.5 | 61.8% | 116% | 48.6% | 106 | 66% | 86% |
| CCCCN(CCCC)CCCCCCCCC(O)c1cc2ccccc2c2ccccc12 (stereo unspecified) | 60.4% | 64.9% | 52.3% | 79% | 59.9% | 71.9% | 46% | 37.4% | 39% | 37.6% | -7.55% (active) | 49.4% | 74.8% | 46.2 | 80.7% |  | 73.7% | 54.6 | 31.7% | 44.8% |
| COc1ccc2nc3ccccc3c(NCCNCC(C)O)c2c1 (stereo unspecified) | 7.84% (active) | -4.73% (active) | 17.9% | 8.4% (active) | -3.07% (active) | 42.5% | -48.5% (active) | 5.94% (active) | 6.77% (active) | 4.1% (active) | -1.19% (active) | -2.99% (active) | 1.61% (active) | 11.8 | -3.44% (active) |  | 28.4% | 73.6 | -3.73% (active) | 4.2% (active) |
| Cc1cc(C)c(CCc2cc(C)c(C)cc2C)cc1C | 102% | 107% | 92.2% | 117% | 112% | 94.1% | 98.7% | 93% | 90.5% | 90.4% | 102% | 102% |  | 92.9 | 114% | 114% | 108% | 107 | 114% | 111% |
| Oc1[nH]c2ccc(Cl)cc2c1/C=c1/ccc2c(c1)N=C(c1cccs1)N=2 | 66.3% | 54.9% | 72.7% | 81.5% | 58% | 52.6% | 44.6% | 31.9% | 42.3% | 37% | 48% | 52.2% | 89.3% | 52.3 | 87.5% | 56.1% | 59.5% | 64.3 | 59.4% | 61% |
| NC1=NC(=O)C(c2ccccc2)(c2ccccc2)S1 | 107% | 106% | 73.9% | 100% | 107% | 114% | 106% | 97.1% | 97.5% | 94.8% | 96.3% | 107% |  | 97 | 105% | 119% | 108% | 109 |  | 115% |
| CCCCCCCCCCCCCCCCN(C(C)c1ccccc1)S(=O)(=O)c1ccc(OC)c(N)c1 (stereo unspecified) | 114% | 118% | 89.2% | 122% | 106% | 96.5% | 123% | 97.5% | 98.8% | 94.2% | 103% | 104% | 104% | 92.1 | 112% | 107% | 126% |  | 113% | 129% |
| COc1ccc(-c2ccc3cc(C(=O)Nc4ccc(O)c(C(=O)/C=C/c5cc(OC)c(OC)c(OC)c5)c4)ccc3c2)cc1 | 101% | 92.6% | 59.6% | 100% | 96.3% | 86.6% | 91.2% | 53.8% | 69.6% | 60.3% | 60.2% | 84.9% |  | 94.5 |  | 100% | 102% |  | 85.5% | 89.6% |
| COc1cc(-c2nc(-c3nnc(-c4ccccc4Cl)o3)c3ccccn23)cc(OC)c1OC | 92.2% | 82.9% | 67.6% | 106% | 68.3% | 86.2% | 84.3% | 51.4% | 56.3% |  | 50.2% | 47.8% | 92.5% | 77.4 | 84.5% | 86.4% | 83.1% | 66.4 | 61.4% |  |
| CC(C)C[C@H](NC(=O)[C@H](Cc1cccc2ccccc12)NS(=O)(=O)c1cccc2cccnc12)B(O)O | 6.76% (active) | 8.75% (active) | -80.2% (active) | -60.2% (active) | -3.75% (active) | -20.7% (active) | -36.4% (active) | -18.8% (active) | 1.17% (active) | 2.44% (active) | -36.7% (active) |  | -57.6% (active) |  |  | -77.1% (active) | -18.8% (active) | 14.6 | -44.6% (active) | -64.7% (active) |
